Assay [1] deals with Falciformispora senegalensis CBS197.79. The assay is described as follows: growth relative to untreated control; higher = less inhibition, active = 20 or less. An outline of the steps: (§1)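 Viability readout used either MTS (2 h, 490 nm) or resazurin (600 nm). Before this, hyphal fragments of M. mycetomatis MM55 or F. senegalensis CBS197.79 in colourless RPMI 1640 with L-glutamine and MOPS (68–72% transmission at 660 nm) had been exposed in 96-well plates to compound at 100 or 25 µM for 7 days at 37 °C. Growth denotes metabolic activity relative to the untreated growth control, with a medium-plus-dye blank subtracted from both.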

In assay [2] the test system is Madurella mycetomatis MM55. Described as above. An outline of the steps:
as §1

Values without a mark were called inactive.

For `O=C(NC(=O)c1c(F)cccc1F)Nc1ccc(Cl)cc1`, the growth in assay [1] (25 µM) is 92.8%; in assay [1] (100 µM) it was 84.5%.

As to `COC(=O)N(C(=O)N1CO[C@@]2(C(=O)OC)Cc3cc(Cl)ccc3C2=N1)c1ccc(OC(F)(F)F)cc1`, the growth in assay [1] (25 µM) is 100%; in assay [1] (100 µM), 96.3%.

Turning to `CNC(=O)Oc1ccccc1OC(C)C`, the growth in assay [1] (25 µM) is 92.8%; in assay [1] (100 µM) it was 97.7%; in assay [2] (25 µM) it was 120%; in assay [2] (100 µM) it was 129%.

In the case of `CNC(=O)c1cc(Cl)cc(C)c1NC(=O)c1cc(Br)nn1-c1ncccc1Cl`, the growth in assay [1] (25 µM) is 93.3%; in assay [1] (100 µM), 94.4%; in assay [2] (25 µM), 81.9%; in assay [2] (100 µM) it was 57%.

`CC(C)=CC1C(C(=O)OCN2C(=O)C3=C(CCCC3)C2=O)C1(C)C` (stereo not drawn): the figures for the growth in assay [1] (25 µM) and in assay [1] (100 µM) were 93.7% and 100%, respectively.

In the case of `CCC(CC)c1cccc(OC(=O)NC)c1.CCCC(C)c1cccc(OC(=O)NC)c1`, the growth was 98.4% in assay [1] (25 µM) and 81.9% in assay [1] (100 µM).

Consider `CC(COc1ccc(Oc2ccccc2)cc1)Oc1ccccn1` (stereo not drawn), for which the growth in assay [1] (25 µM) is 88.9%; in assay [1] (100 µM), 75.6%.

Turning to `CCN(Cc1ccc(Cl)nc1)/C(=C/[N+](=O)[O-])NC`, the growth in assay [1] (25 µM) was 95.3%; in assay [1] (100 µM), 89.6%; in assay [2] (25 µM) it was 86.9%; in assay [2] (100 µM), 132%.

Consider `CCOP(=S)(OCC)Oc1cc(C)nc(C(C)C)n1`, for which the growth is 97.9% in assay [1] (25 µM), 88.9% in assay [1] (100 µM), 108% in assay [2] (25 µM) and 135% in assay [2] (100 µM).

As for `C[C@@H]1O[C@@H](O[C@@H]2C=C3CC[C@@H]4[C@H](CC[C@]5(C)[C@@H](c6ccc(=O)oc6)CC[C@]45O)[C@@]3(C)CC2)[C@H](O)[C@H](O)[C@H]1O`, the results for the growth in assay [1] (25 µM) and in assay [1] (100 µM) were 99.3% and 104%, respectively.

On to `CN(C)CCn1c(Nc2cc(Cl)cc(C(F)(F)F)c2)nc2cnc(NC3CCCC3)cc21`, for which the growth in assay [1] (25 µM) was 94.1%; in assay [1] (100 µM), 105%.

Take `CNC(=O)Oc1cccc2ccccc12`: the growth in assay [1] (25 µM) was 99.6%; in assay [1] (100 µM), 108%.

For the compound `Cc1cc(C2=NOC(c3cc(Cl)cc(Cl)c3)(C(F)(F)F)C2)ccc1C(=O)NCC(=O)NCC(F)(F)F` (stereo not drawn), the growth in assay [1] (25 µM) was 92.4%; in assay [1] (100 µM) it was 103%.

Consider `Clc1cc(Cl)cc(Nc2nc3cnc(NC4CCCC4)cc3n2C2CCNC2)c1` (stereo not drawn), for which the growth in assay [1] (25 µM) was 52.2%; in assay [1] (100 µM) it was 77.4%; in assay [2] (25 µM), 7.86% (active); in assay [2] (100 µM), 6.79% (active).

Source of the values: the supplement of paper PMC11172423.
